# Inconclusive results are not listed. The source made the active and inactive calls. Unless noted, calls come from the whole dose curve; as a rule, active = well fitted curve in either direction with a large enough effect (not every such curve was filed as active); inconclusive = small, poorly fitted or top-dose-only effect, or another doubt; inactive = flat fitted curve, though single readings scatter.
# Legend:
# [1] = target: Lysosomal acid glucosylceramidase (Homo sapiens) (UniProt P04062); assay: Glucocerebrosidase-p2 (AID 348; in the data active = potency below about 10 µM; note: potency is the fitted concentration of half-maximal effect); conditions: purified GBA, blue fluorogenic substrate, 40 min
# Sequence of Lysosomal acid glucosylceramidase (Homo sapiens) (P04062 whole entry, looked up): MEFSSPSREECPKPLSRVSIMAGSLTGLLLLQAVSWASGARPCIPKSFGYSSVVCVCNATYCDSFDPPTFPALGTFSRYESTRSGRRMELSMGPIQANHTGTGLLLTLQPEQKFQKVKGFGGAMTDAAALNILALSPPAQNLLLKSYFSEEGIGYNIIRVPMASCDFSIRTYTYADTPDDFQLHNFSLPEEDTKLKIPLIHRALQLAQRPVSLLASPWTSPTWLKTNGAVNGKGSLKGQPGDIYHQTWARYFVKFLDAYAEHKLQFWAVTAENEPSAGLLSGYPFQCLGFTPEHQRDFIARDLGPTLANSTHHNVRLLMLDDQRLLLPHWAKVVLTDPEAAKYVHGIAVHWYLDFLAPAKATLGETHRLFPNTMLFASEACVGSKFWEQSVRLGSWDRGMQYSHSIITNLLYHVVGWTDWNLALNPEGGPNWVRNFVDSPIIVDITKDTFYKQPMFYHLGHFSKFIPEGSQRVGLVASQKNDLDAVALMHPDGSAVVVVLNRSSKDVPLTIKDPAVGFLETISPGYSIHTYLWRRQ
# Outline: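 Normal human glucocerebrosidase (0.2 nM) with blue fluorogenic substrate (80 uM final) in citrate/phosphate pH 5.9 with 10mM sodium taurocholate, 0.01% tween-20; 40 min RT, NaOH/glycine stop; fluorescence Ex 365/Em 440; AC50 from a titration from 0.6 nM upwards.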
# [2] = AP1 Signaling Pathway (AID 357); conditions: ME-180 AP-1-bla reporter, EGF-induced, beta-lactamase ratio, 5 h; at 7.69 µM (top of the series) unless noted;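 note: ME-180 reporter cells stimulated with EGF at its EC50 level; % is set by controls: 0 for no effect and ±100 for the full control effect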
# Outline: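 Cells are seeded overnight, exposed to compound titrations and an EC50 level of EGF for 5 hours at 37 °C, then loaded with CCF4 dye for 2.5 hours. Beta-lactamase activity under the AP-1 element is read as a blue/green ratio.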
# [3] = NFAT Signaling Pathway (AID 444); conditions: Jurkat NFAT-bla M1, carbachol, beta-lactamase ratio, 5 h; at 7.69 µM (top of the series) unless noted;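 note: carbachol stimulus at about its EC50 of 1 µM final; % is set by controls: 0 for no effect and ±100 for the full control effect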
# Outline: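 Read-out: CCF4 FRET ratio (460 nm/530 nm) after 1 h RT dye loading, used for %activity and AC50 from titration series. Cells: Jurkat NFAT-β-lactamase/M1 line, treated with compound plus 1 uM carbachol for 5 h, 37 °C.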
# [4] = Stat Signaling Pathway (AID 446); conditions: ME-180 SIE beta-lactamase reporter, IL-6 stimulated, 5 h; at 7.69 µM (top of the series) unless noted;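 note: ME-180 cervical cancer cells given 40 pM IL-6 alongside compound; SIE-controlled beta-lactamase reporter measured as 460/530 nm FRET emission ratio; % is set by controls: 0 for no effect and ±100 for the full control effect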
# Outline: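 FRET read-out (405 nm excitation, 460/530 nm emission) of a beta-lactamase reporter under a STAT-inducible element in ME-180 cervical carcinoma cells. Cells with compound receive 40 pM IL-6 for 5 h. Values are normalised to AC90 stimulation and AC90 JAK-inhibitor controls.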
# [5] = target: Glucocorticoid receptor (Homo sapiens) (UniProt P04150); assay: GR-GFP Redistribution (AID 450;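 active = compounds whose dose series gives a full or clear partial fitted curve of increased nuclear translocation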; note: potency is the fitted concentration of half-maximal effect); conditions: U2OS GR-GFP nuclear translocation, laser cytometry, 2 h
# Sequence of Glucocorticoid receptor (Homo sapiens) (P04150 whole entry, looked up, the tested form may be a part): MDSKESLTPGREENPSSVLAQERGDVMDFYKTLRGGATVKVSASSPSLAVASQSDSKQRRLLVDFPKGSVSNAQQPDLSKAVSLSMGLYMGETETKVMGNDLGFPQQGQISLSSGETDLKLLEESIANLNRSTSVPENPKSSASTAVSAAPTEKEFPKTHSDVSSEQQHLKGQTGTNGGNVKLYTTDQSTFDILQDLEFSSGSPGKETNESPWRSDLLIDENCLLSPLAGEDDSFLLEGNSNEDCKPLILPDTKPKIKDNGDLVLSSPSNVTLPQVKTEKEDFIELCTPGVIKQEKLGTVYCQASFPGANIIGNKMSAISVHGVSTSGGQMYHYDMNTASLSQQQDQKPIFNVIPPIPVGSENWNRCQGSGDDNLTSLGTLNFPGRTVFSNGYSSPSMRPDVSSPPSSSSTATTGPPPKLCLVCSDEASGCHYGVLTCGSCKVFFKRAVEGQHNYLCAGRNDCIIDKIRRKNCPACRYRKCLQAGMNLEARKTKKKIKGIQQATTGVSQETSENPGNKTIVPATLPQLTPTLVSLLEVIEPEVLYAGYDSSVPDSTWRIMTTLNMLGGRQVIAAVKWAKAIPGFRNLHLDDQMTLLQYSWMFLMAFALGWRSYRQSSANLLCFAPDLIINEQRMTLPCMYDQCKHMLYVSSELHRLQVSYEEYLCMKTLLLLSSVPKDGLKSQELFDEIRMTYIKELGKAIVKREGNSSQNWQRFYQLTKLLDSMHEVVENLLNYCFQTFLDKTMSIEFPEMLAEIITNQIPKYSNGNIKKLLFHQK
# [6] = target: Glucocorticoid receptor (Homo sapiens) (UniProt P04150); assay: GR-EFC Redistribution (AID 451; calls by dose curve; note: potency is the fitted concentration of half-maximal effect); conditions: CHO-K1 GR-EFC translocation, beta-gal luminescence, 2 h
# Outline: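 Translocation of GR-ED fusion to nuclear EA restores b-gal, read by luminescence after 1 h room-temperature detection. Engineered CHO-K1 biosensor cells, 1,000/well, exposed 2 h at 37 C to titrations up to 46 uM final.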
# [7] = target: Mitogen-activated protein kinase 10 (Mus musculus) (UniProt Q61831); assay: JNK3 AlphaScreen Assay (AID 530); conditions: JNK3 lysate, c-Jun phosphorylation; series mostly up to 57.1 µM;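 note: kinase came from lysate of stimulated human HepG2 cells; signal reports phosphorylation of biotinylated GST-cJun 1-79 at Ser73 with 10 µM ATP; % is set by controls: 0 for no effect and ±100 for the full control effect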
# Outline: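 Kinase buffer: 20 mM Tris-HCl pH 7.6, 10 mM MgCl2, 1 mM DTT, 0.1 mM Na3VO4, 0.01% Tween-20; ATP 10 uM. Substrate biotin-GST-cJun(1-79), enzyme from activated HepG2 lysates. Detection by Ser73 phospho-antibody AlphaScreen.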
# [8] = target: Cytochrome P450 3A4 (Homo sapiens) (UniProt P08684); assay: qHTS Assay for Activators of Cytochrome P450 3A4 (AID 885; active = well fitted curve in the direction sought with a large enough effect; an effect the other way counts as inactive or inconclusive; note: nearly all actives have a fitted effect of over 65% in size); conditions: recombinant CYP3A4, Luciferin-PPXE luminescence, 60 min; series mostly up to 57.1 µM
# Sequence of Cytochrome P450 3A4 (Homo sapiens) (P08684 whole entry, looked up): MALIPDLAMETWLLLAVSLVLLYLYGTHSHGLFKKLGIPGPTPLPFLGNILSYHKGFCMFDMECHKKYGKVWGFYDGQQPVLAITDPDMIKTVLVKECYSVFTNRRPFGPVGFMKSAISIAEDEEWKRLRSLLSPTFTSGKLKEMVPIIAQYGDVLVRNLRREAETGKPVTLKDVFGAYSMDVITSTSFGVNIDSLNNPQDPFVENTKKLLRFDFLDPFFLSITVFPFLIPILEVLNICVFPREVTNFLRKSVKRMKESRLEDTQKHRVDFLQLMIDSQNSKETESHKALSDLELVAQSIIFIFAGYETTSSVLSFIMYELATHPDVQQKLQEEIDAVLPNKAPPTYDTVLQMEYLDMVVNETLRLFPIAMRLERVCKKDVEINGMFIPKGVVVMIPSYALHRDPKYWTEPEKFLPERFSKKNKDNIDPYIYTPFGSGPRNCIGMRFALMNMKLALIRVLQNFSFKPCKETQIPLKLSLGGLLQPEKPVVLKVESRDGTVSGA
# Outline: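 Luminescent readout of luciferin formed from 25 uM Luciferin-PPXE (KM level) by 20 nM CYP3A4 in 200 mM KPO4, with 60 min NADPH-driven reaction at room temperature after 10 min compound exposure. Ketoconazole (57 uM) defined 100% inhibition.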
# [9] = target: Cytochrome P450 2C19 (Homo sapiens) (UniProt P33261); assay: qHTS Assay for Inhibitors and Substrates of Cytochrome P450 2C19 (AID 899; active = well fitted curve in the direction sought with a large enough effect; an effect the other way counts as inactive or inconclusive; note: potency is the fitted concentration of half-maximal effect; nearly all actives have a fitted effect of over 60% in size); conditions: recombinant CYP2C19, luciferin-H EGE luminescence; series mostly up to 57.1 µM
# Sequence of Cytochrome P450 2C19 (Homo sapiens) (P33261 whole entry, looked up): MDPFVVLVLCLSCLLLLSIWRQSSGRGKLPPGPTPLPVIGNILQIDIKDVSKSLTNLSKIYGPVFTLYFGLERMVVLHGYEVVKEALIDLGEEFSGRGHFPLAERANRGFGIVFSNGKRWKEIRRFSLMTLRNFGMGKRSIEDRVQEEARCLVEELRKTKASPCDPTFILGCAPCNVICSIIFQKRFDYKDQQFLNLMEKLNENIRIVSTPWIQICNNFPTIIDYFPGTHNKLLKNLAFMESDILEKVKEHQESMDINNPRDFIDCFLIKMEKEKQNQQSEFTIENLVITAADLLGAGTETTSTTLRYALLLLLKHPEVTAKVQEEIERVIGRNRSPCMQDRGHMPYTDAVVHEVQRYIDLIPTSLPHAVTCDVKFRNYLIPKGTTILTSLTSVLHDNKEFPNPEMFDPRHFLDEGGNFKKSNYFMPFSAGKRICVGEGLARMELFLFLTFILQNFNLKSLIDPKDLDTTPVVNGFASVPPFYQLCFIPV
# Outline: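 Reactions contain 5nM enzyme, 10uM Luciferin-H EGE (KM) and 50mM KPO4; compound preincubates 10 min at 37C, NADPH regeneration starts turnover for 60 min. Luminescence after detection reagent gives activity.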
# [10] = Confirmation and Secondary Assay for Modulators of Hemoglobin Beta Chain Splicing at IVS2 654 locus (AID 910; active = well fitted curve in the direction sought with a large enough effect; an effect the other way counts as inactive or inconclusive;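 note: HeLa cells stably carrying EGFP split by mutant beta-globin IVS2-654 intron; per-well total GFP intensity by laser scanning cytometry after 2-day treatment; % of control where 0% means no effect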); conditions: HeLa EGFP-654 splicing reporter, GFP fluorescence, 48 h; series mostly up to 38.3 µM
# Outline: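 Readout: per-well total peak green fluorescence (488 nm ex, 500–520 nm em) from objects 5–250 µm, reflecting correct splicing of an EGFP-654 reporter. Compounds were applied for 2 days at 37 °C to overnight-plated HeLa EGFP-654 cells; controls were DMSO and 500 nM IVS2-654 PNA.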
# [11] = Confirmation and Secondary Assay for Modulators of Hemoglobin Beta Chain Splicing at IVS2 705 locus (AID 930; active = well fitted curve in the direction sought with a large enough effect; an effect the other way counts as inactive or inconclusive;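 note: HeLa cells stably expressing the EGFP-705 splicing reporter; GFP fluorescence per well restored by corrected splicing of the IVS2-705 intron in EGFP; % of control where 0% means no effect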); conditions: HeLa EGFP-705 splicing reporter, GFP fluorescence, 48 h; series mostly up to 38.3 µM
# Outline: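 Splice-correction reporter: EGFP cDNA split by beta-globin intron 2 bearing the 705 mutation, stably in HeLa. Compound incubation 2 days, 37C; fluorescent objects 5-250 µm summed per well.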
# [12] = qHTS Assay for Lipid Storage Modulators (AID 1519; calls by dose curve); conditions: Drosophila S3 cells, BODIPY lipid droplet/cell ratio, laser cytometry, cells loaded with oleic acid; for activity change, negative = inhibition: at 57.5 µM (top of the series)
# Outline: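 Cells seeded at 5,000 per well were treated with compounds over a concentration series and loaded with oleic acid (400 uM, as added). Lipid droplet fluorescence (488 nm excitation, 500-530 nm channel) was read by laser-scanning cytometry and normalized to 20 uM Triacsin C.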
# [13] = Primary qHTS for small molecule stabilizers of the endoplasmic reticulum resident proteome: Secreted ER Calcium Modulated Protein (SERCaMP) assay (AID 1508630; active = well fitted curve in the direction sought with a large enough effect; an effect the other way counts as inactive or inconclusive; note: % is set by controls: 0 for no effect and ±100 for the full control effect); conditions: SH-SY5Y GLuc-SERCaMP (Gaussia luciferase released on ER calcium loss) secretion, thapsigargin, luminescence; series mostly up to 38.4 µM
# Outline: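 The SH-SY5Y reporter protocol was run at 3 concentrations up to 38.3 uM (primary) or 11 concentrations (follow-up): 16 h compound, 100 nM thapsigargin for 4 h, then extracellular luciferase luminescence.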
# [14] = target: 3',5'-cyclic-AMP phosphodiesterase 4B (Homo sapiens) (UniProt Q07343); assay: qHTS Assay for Inhibitors of PDE-IV (AID 607; active = well fitted activation curve with a large enough effect in the main read-out, with a control signal flat, not every such curve was filed as active; note: % of control where 0% means no effect); conditions: HEK293 ACTOne CNG channel cells, membrane potential fluorescence; series mostly up to 22.9 µM
# Sequence of 3',5'-cyclic-AMP phosphodiesterase 4B (Homo sapiens) (Q07343 whole entry, looked up): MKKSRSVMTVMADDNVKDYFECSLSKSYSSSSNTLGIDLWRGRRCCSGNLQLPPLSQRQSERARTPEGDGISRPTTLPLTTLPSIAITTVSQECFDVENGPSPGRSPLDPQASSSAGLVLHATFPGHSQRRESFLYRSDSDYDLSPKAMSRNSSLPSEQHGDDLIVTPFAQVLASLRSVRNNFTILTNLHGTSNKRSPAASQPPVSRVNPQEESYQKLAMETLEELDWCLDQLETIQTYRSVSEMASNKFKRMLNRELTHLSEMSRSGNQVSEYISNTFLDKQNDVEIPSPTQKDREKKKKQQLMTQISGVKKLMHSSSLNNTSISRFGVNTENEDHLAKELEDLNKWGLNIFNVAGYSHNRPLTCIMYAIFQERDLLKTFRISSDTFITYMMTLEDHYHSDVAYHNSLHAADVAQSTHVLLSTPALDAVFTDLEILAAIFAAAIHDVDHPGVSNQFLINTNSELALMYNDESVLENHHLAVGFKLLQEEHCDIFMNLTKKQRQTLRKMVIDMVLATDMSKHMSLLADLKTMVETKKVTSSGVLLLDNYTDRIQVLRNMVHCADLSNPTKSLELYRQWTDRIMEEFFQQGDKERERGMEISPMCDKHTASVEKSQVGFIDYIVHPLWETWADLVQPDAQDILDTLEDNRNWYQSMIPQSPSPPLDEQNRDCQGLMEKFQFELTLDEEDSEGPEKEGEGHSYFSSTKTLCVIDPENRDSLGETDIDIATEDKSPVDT
# Outline: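 Cell-based read-out of cAMP via a modified cyclic nucleotide-gated channel and membrane potential dye (535/590 nm) in HEK293 cells expressing PDE4 endogenously. Compounds tested up to 22.9 uM final; 100 uM RO 20-1724 reference.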
# [15] = target: Ubiquitin carboxyl-terminal hydrolase 1 (Homo sapiens) (UniProt O94782); assay: Inhibitors of USP1/UAF1: Pilot qHTS (AID 504865; active = well fitted curve in the direction sought with a large enough effect; an effect the other way counts as inactive or inconclusive;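 note: rhodamine fluorescence freed from ubiquitin-rhodamine substrate followed over time; top concentration of the series differs between compounds; % is set by controls: 0 for no effect and ±100 for the full control effect; nearly all actives have a fitted effect of over 35% in size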); conditions: purified USP1/UAF1, Ub-rhodamine cleavage fluorescence; series mostly up to 54.9 µM
# Sequence of Ubiquitin carboxyl-terminal hydrolase 1 (Homo sapiens) (O94782 whole entry, looked up): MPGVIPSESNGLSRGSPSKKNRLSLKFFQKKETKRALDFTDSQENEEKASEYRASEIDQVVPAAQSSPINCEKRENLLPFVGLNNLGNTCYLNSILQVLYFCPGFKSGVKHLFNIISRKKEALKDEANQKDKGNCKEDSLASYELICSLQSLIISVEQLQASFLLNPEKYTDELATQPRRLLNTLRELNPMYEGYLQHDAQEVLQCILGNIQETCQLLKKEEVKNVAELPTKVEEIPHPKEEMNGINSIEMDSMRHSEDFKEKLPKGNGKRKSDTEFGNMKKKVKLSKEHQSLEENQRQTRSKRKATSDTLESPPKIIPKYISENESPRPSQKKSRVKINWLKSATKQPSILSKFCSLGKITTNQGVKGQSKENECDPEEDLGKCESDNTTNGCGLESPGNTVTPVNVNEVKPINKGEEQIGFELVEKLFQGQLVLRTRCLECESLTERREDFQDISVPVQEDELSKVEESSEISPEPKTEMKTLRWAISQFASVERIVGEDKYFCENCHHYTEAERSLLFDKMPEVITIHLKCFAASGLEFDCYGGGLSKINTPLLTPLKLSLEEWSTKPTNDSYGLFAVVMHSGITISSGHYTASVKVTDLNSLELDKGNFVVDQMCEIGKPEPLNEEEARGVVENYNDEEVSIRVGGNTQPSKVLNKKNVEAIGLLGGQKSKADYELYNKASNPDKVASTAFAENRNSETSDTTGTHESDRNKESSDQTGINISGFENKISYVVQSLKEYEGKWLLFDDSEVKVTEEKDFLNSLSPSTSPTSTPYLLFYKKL
# Outline: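 USP1/UAF1 complex at 1 nM preincubated 15 min at room temperature with compound, then Ub-Rho substrate added at 150 nM final. Fluorescence (480/540 nm) read kinetically in 50 mM HEPES pH 7.8, 0.5 mM EDTA, 1 mM TCEP, 0.1 mg/ml BSA, 0.01% Tween-20.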
# [16] = target: Cytochrome P450 1A2 (Homo sapiens) (UniProt P05177); assay: p450-cyp1a2 (AID 410; calls by dose curve; note: potency is the fitted concentration of half-maximal effect); conditions: recombinant CYP1A2, luciferin-ME demethylation, luminescence; series mostly up to 57 µM
# Sequence of Cytochrome P450 1A2 (Homo sapiens) (P05177 whole entry, looked up): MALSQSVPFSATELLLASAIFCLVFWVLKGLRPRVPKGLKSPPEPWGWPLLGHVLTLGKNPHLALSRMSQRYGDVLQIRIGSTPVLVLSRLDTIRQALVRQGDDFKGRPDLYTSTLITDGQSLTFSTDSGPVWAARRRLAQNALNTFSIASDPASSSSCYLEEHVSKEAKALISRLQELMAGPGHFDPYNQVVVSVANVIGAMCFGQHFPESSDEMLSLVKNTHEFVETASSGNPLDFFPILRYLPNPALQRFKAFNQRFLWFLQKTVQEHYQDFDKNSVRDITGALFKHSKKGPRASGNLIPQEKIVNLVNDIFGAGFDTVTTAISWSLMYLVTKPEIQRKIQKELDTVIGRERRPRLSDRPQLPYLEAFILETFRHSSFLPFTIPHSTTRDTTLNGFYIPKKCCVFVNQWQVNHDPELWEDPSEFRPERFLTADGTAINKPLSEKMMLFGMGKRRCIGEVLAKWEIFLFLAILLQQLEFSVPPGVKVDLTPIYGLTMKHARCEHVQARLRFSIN
# Outline: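 20nM CYP1A2, 100uM Luciferin-ME (=Km), 100mM KPO4; cpd 10 min RT; +NADPH regen, 60 min RT; stop/detect 20 min; luminescence. Normalized to furafylline 57 uM = full inhibition.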
# [17] = target: Cytochrome P450 3A4 (Homo sapiens) (UniProt P08684); assay: qHTS Assay for Inhibitors and Substrates of Cytochrome P450 3A4 (AID 884; active = well fitted curve in the direction sought with a large enough effect; an effect the other way counts as inactive or inconclusive; note: potency is the fitted concentration of half-maximal effect; nearly all actives have a fitted effect of over 50% in size); conditions: recombinant CYP3A4, Luciferin-PPXE luminescence; series mostly up to 57.1 µM
# Outline: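 Luminescent readout of luciferin produced by CYP3A4 (20 nM) dealkylation of Luciferin-PPXE, 25 uM (its KM). NADPH-driven reaction ran 60 min at RT after 10 min compound preincubation; data scaled to 57 uM ketoconazole as 100% inhibition.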
# [18] = qHTS Assay for Identification of Small Molecule Agonists for Hypoxia Response Element Signaling Pathway (AID 914; active = well fitted activation curve with a large enough effect in the signal ratio, with a control signal flat, not every such curve was filed as active; the % refers to the signal ratio; note: potency is the fitted concentration of half-maximal effect); conditions: ME-180 (cervical carcinoma) HRE-bla reporter, beta-lactamase ratio, CoCl2, 17 h; activation: stronger effect = higher value
# Outline: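 Cells were plated overnight, pin-dosed with compound in a titration series, co-stimulated with EC50 CoCl2 and incubated 17 hours at 37 degrees Celsius. CCF4 substrate was then loaded, and AC50 values came from the 460nm/530nm ratio.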
# [19] = measured here: cell count channel max response
# [20] = measured here: lipid channel max response
Compound,Potency [1],"activity change, negative = inhibition [2]","activity change, negative = inhibition [3]","activity, negative = inhibition [4]",Potency [5],Potency [6],Potency [7],Potency [8],Potency [9],Potency [10],outcome [11],"activity change, negative = inhibition [12]","max response [12, 19]","max response [12, 20]",outcome [13],Potency [14],Potency [15],Potency [16],Potency [17],Potency [18]
Cc1ccccc1-c1cc(Nc2ccc(F)cc2)ncn1,> 11.4 µM (inactive),-11.7% (inactive),6.17% (inactive),-0.99% (inactive),> 46 µM (inactive),> 46 µM (inactive),inactive,inactive,0.631 µM (active),inactive,inactive,9.27% (inactive),-1.72%,7.96%,inactive,–,–,–,–,–
COc1ccc(CNc2ncncc2-c2ccccc2Cl)c(OC)c1,> 11.4 µM (inactive),-16.1% (inactive),-7% (inactive),15.1% (inactive),> 46 µM (inactive),> 46 µM (inactive),inactive,–,–,inactive,inactive,5.27% (inactive),-5%,2.12%,inactive,inactive,inactive,–,–,–
COCCn1c(=O)c(-c2cn(C)c3ccccc23)nc2cnc(Oc3ccc(OC)cc3)nc21,> 11.4 µM (inactive),14.1% (inactive),–,–,> 46 µM (inactive),> 46 µM (inactive),–,inactive,–,–,–,-11.5% (inactive),2.76%,-6.23%,inactive,inactive,–,2.51 µM (active),3.98 µM (active),3.16 µM (active)
Cc1cccc(CNc2cc(-c3ccoc3)ncn2)c1,> 11.4 µM (inactive),-15.6% (inactive),12% (inactive),-3.91% (inactive),> 46 µM (inactive),> 46 µM (inactive),inactive,inactive,–,inactive,inactive,5.52% (inactive),-1.87%,6.63%,inactive,inactive,–,–,7.94 µM (active),–
Cc1noc(C)c1-c1nc(NCc2cccnc2)c2ccccc2n1,> 11.4 µM (inactive),2.83% (inactive),-10.7% (inactive),-14.2% (inactive),> 46 µM (inactive),> 46 µM (inactive),inactive,–,–,inactive,inactive,11.8% (inactive),12.2%,21%,inactive,–,–,–,–,–
COCC(=O)N1CCC2(CC1)CCN(c1ccccc1)CC2,> 11.4 µM (inactive),-2.33% (inactive),15.9% (inactive),-2.7% (inactive),–,> 46 µM (inactive),inactive,–,–,–,–,-1.96% (inactive),4.08%,3.97%,inactive,inactive,–,–,–,–
COc1ccc(-n2c(=O)cnc3cnc(Nc4ccccc4)nc32)cc1,> 11.4 µM (inactive),-13.4% (inactive),5.4% (inactive),-1.48% (inactive),> 9.22 µM (inactive),> 46 µM (inactive),inactive,–,–,–,–,7.14% (inactive),8.28%,18.1%,inactive,–,–,–,–,–
c1cncc(-c2nccc(-n3ccnc3)n2)c1,> 11.4 µM (inactive),-19.4% (inactive),1.68% (inactive),-2.73% (inactive),> 46 µM (inactive),> 46 µM (inactive),inactive,–,–,inactive,–,7.22% (inactive),3.87%,13.2%,inactive,inactive,inactive,–,–,–
Cc1cnc(CNc2ccnc(-c3ccc(C(=O)N(C)C)cc3)n2)cn1,> 11.4 µM (inactive),9.07% (inactive),1.49% (inactive),0.405% (inactive),> 46 µM (inactive),> 46 µM (inactive),inactive,–,–,inactive,inactive,9.3% (inactive),6.03%,15.8%,inactive,inactive,inactive,–,–,–
Cc1ccccc1-c1cncnc1NC1CCNCC1,> 11.4 µM (inactive),11.7% (inactive),-1.26% (inactive),20.9% (inactive),> 46 µM (inactive),> 46 µM (inactive),inactive,inactive,–,inactive,inactive,3.19% (inactive),12.9%,16%,inactive,inactive,inactive,–,–,–
O=C(Nc1ccccc1)N1CC[C@@]2(CCCN(C(=O)c3ccncc3)C2)C1,> 11.4 µM (inactive),-15.8% (inactive),-4.67% (inactive),-5.93% (inactive),–,> 46 µM (inactive),inactive,–,–,–,–,1.5% (inactive),13.8%,15.1%,inactive,inactive,–,–,–,–
CC(=O)NCCNc1nc(-c2ccccc2CN(C)C)nc2ccccc12,> 11.4 µM (inactive),6.16% (inactive),2.15% (inactive),13.7% (inactive),> 46 µM (inactive),> 46 µM (inactive),inactive,–,–,inactive,–,5.82% (inactive),13.1%,18.7%,inactive,inactive,inactive,–,–,–

# Source: PubChem BioAssay (NCATS)
